Shown are actives, neighbours in structure and some others; about 10% of the full set was active somewhere.
JMJD2A Tudor inh = qHTS Assay for Inhibitors of JMJD2A-Tudor Domain; Lysine-specific demethylase 4A (Homo sapiens), O75164; AlphaScreen JMJD2A-Tudor / H3K4me3 peptide binding; Potency, µM (top dose mostly 114 µM), without a hit: at the top dose activity change, negative = inhibition, actives largely listed as inhibitors; hit rate 4.4% among 390,000; note: potency is the fitted concentration of half-maximal effect; % is set by controls: 0 for no effect and ±100 for the full control effect; nearly all actives have a fitted effect of over 50% in size
G9a block = qHTS Assay for Inhibitors of Histone Lysine Methyltransferase G9a. G9a H3K9 monomethylation, AlphaScreen, 2 h. Potency, µM (highest dose often 102 µM), inactives show top-dose activity, negative = inhibition, actives largely listed as inhibitors. hit rate 8.8% among 350,000. AID 504332, 2011; note: potency is the fitted concentration of half-maximal effect; % is set by controls: 0 for no effect and ±100 for the full control effect; nearly all actives have a fitted effect of over 75% in size
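Signal arises when biotinylated H3K9 peptide, once monomethylated, bridges streptavidin donor and antibody-captured acceptor beads. Enzyme at 20 nM was preincubated 15 min with test compounds; peptide 500 nM and SAM 20 uM then reacted for 2 h.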
HP1b binding inh = HTS for Inhibitors of HP1-beta Chromodomain Interactions with Methylated Histone Tails | AID 540317, 2011 | Chromobox protein homolog 1 (Homo sapiens), P83916 | AlphaScreen HP1-beta / biotin-H3K9me3 peptide binding | hit rate 0.56% among 390,000 | Potency, µM (highest dose often 114 µM), for inactives: at the top dose activity change, negative = inhibition, hits mostly inhibitors; note: potency is the fitted concentration of half-maximal effect; nearly all actives have a fitted effect of over 70% in size
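Compound inhibition of the preformed complex between 50 nM HP1-beta and 50 nM biotinylated H3K9me3 peptide was read by AlphaScreen. Buffer was PBS pH 7.4 with 0.01% Tween-20. Incubations ran 30 min at room temperature, with 10 ug/mL donor/acceptor beads.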
BAZ2B block = qHTS Assay for Inhibitors of BAZ2B. AlphaScreen BAZ2B-H3K14Ac peptide displacement. Potency, µM (doses to about 114 µM), for inactives: at the top dose activity change, negative = inhibition, actives largely listed as inhibitors. hit rate 4.4% among 360,000; note: potency is the fitted concentration of half-maximal effect; % is set by controls: 0 for no effect and ±100 for the full control effect; nearly all actives have a fitted effect of over 60% in size
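Complex of BAZ2B and biotin-H3K14Ac (50 nM apiece) forms over 30 min at RT, then faces library compounds up to 110 uM for another 30 min; AlphaScreen beads added, 20 min dark incubation, luminescence read.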
CtBP-E1A blk = qHTS Assay for Inhibitors of the CtBP/E1A Interaction | AlphaScreen GST-E1A/His-CtBP binding, 1536-well; hits give low values | activity change, % (no concentration beside the values) | hit rate 0.49% among 340,000; in the data active = activity change below about -65%; inconclusive = mostly about -30% to -63%; note: % is set by controls: 0 for no effect and ±100 for the full control effect
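Steps: dispense buffer (Tris pH 8.0, NaCl 300 mM, TCEP 1 mM, BSA, Tween 20); add 5X protein mix (GST-E1A, His-CtBP, 125 nM each); pin 23 nL compound; 2 h at 37 °C, dark; add 5X beads (50 ug/mL); 1 h; read.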
Six1-Eya2 inh = qHTS Assay for Inhibitors of the Six1/Eya2 Interaction | hit rate 0.56% among 360,000 | AID 651725, 2012 | Homeobox protein SIX1 (Homo sapiens) + Protein phosphatase EYA2 (Homo sapiens), … | AlphaScreen GST-Six1/His-Eya2 binding, biochemical; hits give low values | activity change, % (test concentration not listed); in the data active = activity change below about -65%; inconclusive = mostly about -30% to -63%; note: % is set by controls: 0 for no effect and ±100 for the full control effect
Target sequence (O00167 whole entry, looked up): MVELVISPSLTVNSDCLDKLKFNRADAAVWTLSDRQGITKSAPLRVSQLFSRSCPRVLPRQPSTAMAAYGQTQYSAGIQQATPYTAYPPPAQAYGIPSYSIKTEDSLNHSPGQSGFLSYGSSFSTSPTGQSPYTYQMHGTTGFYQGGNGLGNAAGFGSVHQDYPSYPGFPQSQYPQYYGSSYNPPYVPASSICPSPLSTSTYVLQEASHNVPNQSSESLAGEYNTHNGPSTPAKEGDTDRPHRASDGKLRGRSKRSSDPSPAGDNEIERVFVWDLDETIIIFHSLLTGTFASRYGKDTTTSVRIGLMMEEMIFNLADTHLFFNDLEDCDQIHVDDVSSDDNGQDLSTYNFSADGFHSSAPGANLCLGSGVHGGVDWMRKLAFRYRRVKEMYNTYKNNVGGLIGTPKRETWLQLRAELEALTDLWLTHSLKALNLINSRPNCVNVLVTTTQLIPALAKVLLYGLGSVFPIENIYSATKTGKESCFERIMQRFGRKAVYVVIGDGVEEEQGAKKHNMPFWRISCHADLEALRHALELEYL
Target sequence (Q15475 whole entry, looked up): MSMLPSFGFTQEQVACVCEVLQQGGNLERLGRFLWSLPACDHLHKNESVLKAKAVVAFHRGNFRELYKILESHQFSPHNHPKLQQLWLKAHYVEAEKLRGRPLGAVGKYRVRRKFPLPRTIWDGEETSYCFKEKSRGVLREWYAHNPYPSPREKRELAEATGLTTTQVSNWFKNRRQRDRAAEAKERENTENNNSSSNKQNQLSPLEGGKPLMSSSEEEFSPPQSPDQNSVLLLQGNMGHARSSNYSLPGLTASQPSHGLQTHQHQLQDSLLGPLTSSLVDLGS
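AlphaScreen luminescence read after one hour at 37 °C in darkness. Pin-transferred compounds met GST-Six1 and His-Eya2 protein (5X stock 250 nM/500 nM) plus glutathione donor and Ni-chelate acceptor beads (5X, 50 ug/mL).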
Numbers without * were called inactive; u = inconclusive; x = no result given; ! = repeats disagree; [ ] = dose if it differs, or a comment. Unless noted, calls come from the whole dose curve; as a rule, active = well fitted inhibition curve with a large enough effect; inconclusive = small, poorly fitted or top-dose-only effect; inactive = no such curve, though single readings can be large or run the other way.

SMILES	JMJD2A Tudor inh	G9a block	HP1b binding inh	BAZ2B block	CtBP-E1A blk	Six1-Eya2 inh
COCCNC(=O)c1c(NC(=O)c2cc(=O)c3cc(Cl)ccc3o2)sc2c1CCCC2	-8%	10%[59 µM]	26%	-4%	x	x
O=C(CCCOc1ccccc1)Nc1cc(S(=O)(=O)N2CCOCC2)ccc1N1CCOCC1	-8%	7%[12.7 µM]	44%	2%	6	-3
COc1ccc(CCNC(=O)CSc2nnc(Cc3csc(N)n3)n2C)cc1OC	50µM*	23%[59 µM]	26%	22µM*	-1	-10
Cc1ccccc1CSc1nnc(-c2ccco2)n1Cc1ccco1	u	23%[0.501 µM]	-9%	50µM*	-12	-9
C=CCn1c(C)nnc1SCC(=O)Nc1oc(C)c2c(C)n[nH]c(=O)c12	-3%	32µM*	37%	25%	0	2
COc1ccc([C@H]2C[C@@H](O)[C@H](n3cc(COC(=O)c4ccccc4)nn3)CN2C(=O)C2CCCCC2)cc1	x	x	x	x	2	0
O=C(Oc1ccc(F)c(F)c1)c1ccc2c(=O)n3c(nc2c1)CCC3	1%	u	36%	-4%	0	-6
CC1CC(C)CN(C(=O)C(C)N2CCN(S(=O)(=O)c3ccc(C(F)(F)F)cc3)CC2)C1 (stereo not given)	-18%	x	27%	x	x	5
CC1CC(C)CN(C(=O)c2ccc(NS(=O)(=O)c3ccc4[nH]c(=O)[nH]c4c3)cc2)C1 (stereo not given)	-10%	50µM*	9%	-5%	-3	-1
Cc1csc(N/N=C/c2ccc(O)c([N+](=O)[O-])c2)n1	45µM*	14µM*	u	4.5µM*	u	u
CC(=O)Nc1ccc(C(=O)N/N=C/c2cc(Br)cc(Br)c2O)cc1	56µM*	4%	u	0%	u	-65*
CC(Oc1ccc2ccc(=O)oc2c1)C(=O)NC1CC(C)(C)NC(C)(C)C1 (stereo not given)	-11%	u	50%	-5%	-2	4
C#CCOCCOCCOCCNc1nc(N2CCN(C(=O)C([C@@H](C)CC)n3cc(C(N)Cc4ccc(O)cc4)nn3)CC2)nc(N2CCN(C(=O)[C@H](CCC(=O)O)n3cc(C(N)CC(C)C)nn3)CC2)n1 (stereo not given in full)	56µM*	u	53%	50µM*	-13	-10
CCCCn1cnc2c(=S)nc(N)[nH]c21	11µM*	6.3µM*	-13%	u	0	-6
COc1cccc(-n2c(SCC(N)=O)nc3ccccc3c2=O)c1	-8%	7%	32%	-2%	-4	2
COc1cc(/C=C/C(=O)c2ccc(NS(=O)(=O)c3ccc(C)cc3)cc2)ccc1OC(F)F	-26%	-7%[59 µM]	0%	-7%	3	1
COc1nc(C#N)nc(N2CCCCC2)n1	-9%[57.1 µM]	x	25%[57 µM]	x	x	x
CC(=O)N/C(=C/c1ccc2c(c1)OCO2)C(=O)NC(Cc1ccccc1)C(=O)O (stereo not given)	-31%	x	16%	x	0	5
O=C1C(=O)c2c(C(=O)c3ccccc3)coc2-c2ccccc21	-29%	45µM*	-18%	u	-10	-20
CNC(=O)/C(C#N)=C/c1c(N2CCN(c3ccccc3)CC2)nc2c(C)cccn2c1=O	-14%	20%[2.33 µM]	-16%	-2%	-20	-22
COC(=O)c1sc(SC)c(S(=O)(=O)C(C)C)c1N/N=C(\C#N)C(=O)c1ccccc1	u	45µM*	-14%	-29%	-7	13
C=CCc1ccc(OCCCOc2ccc(C(=O)O)cc2)c(OC)c1	-14%	-30%	7%	-11%	5	-1
Cc1ccc(-c2onc(C)c2C)cc1S(=O)(=O)NCc1ccco1	-15%	0%[59 µM]	10%	-25%	x	x
COc1ccc(-n2c(=O)c(-c3ccc(Cl)cc3)nc3cncnc32)cc1	x	-5%[12.7 µM]	x	x	x	x
O=C(COC(=O)CNS(=O)(=O)c1ccc(Br)cc1Cl)NCCc1ccccc1	-7%	16%	20%	-12%	2	-6
CCCCOc1cccc(C(=O)NC(=S)Nc2ccc(Cl)c(C(=O)O)c2)c1	-12%	11µM*	-8%	u	4	-5
C/C(=N/Nc1ccc(C(=O)O)cc1)c1ccc(O)c(O)c1O	10µM*	3.5µM*	7%	-33%	-21	u
COc1ccc(NC(=O)CN(C)CC(=O)NC2CCCCC2C)cc1 (stereo not given)	-5%	28µM*	41%	10%	0	-11

Source: PubChem BioAssay (National Center for Advancing Translational Sciences (NCATS))
